Experimental data published in PubChem BioAssay (EPA / NIEHS).
Results filed as inconclusive are left out. Active and inactive are the calls of the source. The calls were made as follows, unless noted: active = hit-call score of the fitted dose curve at least 0.9, where 1 is the maximum; inactive = score below 0.9.

Experiments:
[1] = ACEA_ER_80hr: ACEA Biosciences xCELLigence Real-Time Cell Analysis on Estrogen Receptor Agonism for Proliferation (AID 2282667; active = hit-call score of the fitted dose curve at least 0.9, where 1 is the maximum); settings: T47D proliferation, impedance (xCELLigence), 80 h
Summary of the method: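 Real-time impedance growth kinetics of human T-47D breast cells read 80 h after dosing, gain-of-signal fitted relative to DMSO. Compounds: 1:4 serial series, top final concentration 100 uM, n = 2.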

[2] = APR_HepG2_CellCycleArrest_24hr: Apredica 24-hour HepG2 Assay for Cell Cycle Arrest (AID 2282905); settings: imaging, actives raise or lower the signal;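 also: cell cycle arrest scored as ratio of 2N to 4N nuclear DNA content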
Summary of the method: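 HepG2 cells were exposed to compounds at 0.39–200 uM (ten concentrations, duplicate) in 0.5% v/v DMSO for 24 hr. After formaldehyde fixation and Triton permeabilization, Hoechst 33342-stained nuclei were imaged at 20x; DNA content was quantified, with bidirectional fitting against DMSO.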

[3] = APR_HepG2_NuclearSize_24hr: Apredica 24-hour HepG2 Assay for Nuclear Size (AID 2282907); settings: high-content imaging, actives raise or lower the signal
Summary of the method: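 HepG2 human liver cells were exposed for 24 hr to compounds at 0.39–200 uM (ten concentrations, duplicate) in 0.5% v/v DMSO. They were then formaldehyde-fixed, Triton-permeabilized and Hoechst 33342-stained, and nuclear diameter was imaged at 20x. Bidirectional fits were made against DMSO.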

[4] = APR_HepG2_CellLoss_24hr: Apredica 24-hour HepG2 Assay for Cell Loss (AID 2282908); settings: high-content imaging;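 also: fit in both directions so a hit may be cell loss or gain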
Summary of the method: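 Compounds were tested at 0.39–200 uM in duplicate with 0.5% v/v DMSO final. Cells were then fixed in 3.7% formaldehyde, Hoechst 33342 nuclei were imaged at 20x by HCS, and cell number was fitted bidirectionally against DMSO.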

[5] = APR_HepG2_MicrotubuleCSK_24hr: Apredica 24-hour HepG2 Assay for Microtubule CSK Stabilty (AID 2282909); settings: HepG2 microtubule cytoskeleton imaging, actives raise or lower the signal
Summary of the method: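 HepG2 cells exposed 24 h to compounds at 0.39–200 uM (duplicate, 0.5% v/v DMSO final), then fixed, permeabilized and immunostained for alpha-tubulin with Hoechst 33342. Cytoskeleton imaged at 20x; bidirectional fit versus DMSO baseline.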

[6] = APR_HepG2_MitoticArrest_24hr: Apredica 24-hour HepG2 Assay for Mitotic Arrest (AID 2282910); settings: high-content imaging, actives raise or lower the signal
Summary of the method: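 Compounds are dosed onto HepG2 cells across ten concentrations up to 200 uM for 24 hr. Cells are then fixed in 3.7% formaldehyde, permeabilised, and labelled for phospho-histone H3 and nuclei; images are scored by cell cycle analysis and fitted bidirectionally relative to DMSO.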

[7] = APR_HepG2_MitoMembPot_24hr: Apredica 24-hour HepG2 Assay for Mitochondrial Membrane Potential (AID 2282911); settings: imaging, actives raise or lower the signal
Summary of the method: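 Mitochondrial membrane potential imaged via MitoTracker Red CMXRos (250 nM, 30 min pre-fixation) in fixed HepG2 cells with Hoechst nuclear identification. Ten concentrations 0.39–200 uM, 24 h treatment, 0.5% DMSO; CCCP as positive control.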

[8] = APR_HepG2_MitoMass_24hr: Apredica 24-hour HepG2 Assay for Mitochondrial Mass (AID 2282912); settings: high-content imaging, actives raise or lower the signal
Summary of the method: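 Human HepG2 liver cells were exposed for 24 hr to compounds at 0.39–200 uM (duplicates, 0.5% v/v DMSO final). They were stained live with 250 nM MitoTracker Red CMXRos for 30 min, fixed in 3.7% formaldehyde, and imaged by HCS fluorescence; signals were fitted bidirectionally against DMSO.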

[9] = APR_HepG2_p53Act_24hr: Apredica 24-hour HepG2 Assay for p53 Activation (AID 2282913); settings: high-content imaging, actives raise or lower the signal;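 also: p53 protein immunofluorescence averaged per cell in HepG2 with Hoechst nuclei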
Summary of the method: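 Fluorescence imaging of formaldehyde-fixed HepG2 cells labelled for p53 and with Hoechst, 24 h after dosing (0.39–200 uM, duplicate wells, 0.5% v/v DMSO). Signal fitted in both directions relative to DMSO.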

[10] = APR_HepG2_CellCycleArrest_72hr: Apredica 72-hour HepG2 Assay for Cell Cycle Arrest (AID 2282914); settings: high-content imaging, actives raise or lower the signal
Summary of the method: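 Read-out: nuclear DNA content from Hoechst 33342 high-content imaging (20x, six fields/well) after 3.7% formaldehyde fixation, fitted bidirectionally against DMSO. Treatment was 72 h in HepG2, ten concentrations 0.39–200 uM, duplicate, 0.5% DMSO.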

[11] = APR_HepG2_CellLoss_72hr: Apredica 72-hour HepG2 Assay for Cell Loss (AID 2282915); settings: high-content imaging
Summary of the method: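 Cell number comes from Hoechst 33342-labelled nuclei, imaged at 20x after 3.7% formaldehyde fixation. Dosing was 0.39–200 uM, ten concentrations in duplicate, 0.5% DMSO final, for 72 h. Bidirectional fit relative to DMSO baseline.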

[12] = APR_HepG2_P-H2AX_72hr: Apredica 72-hour HepG2 Assay for H2AX Phosphorylation (AID 2282916); settings: imaging, actives raise or lower the signal;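 also: phospho-histone H2A.x immunostain intensity per cell marking DNA damage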
Summary of the method: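 HepG2 human liver cells were exposed for 72 hr to compounds at 0.39–200 uM (10 concentrations, duplicate per plate) in 0.5% v/v DMSO. Fixed, permeabilized cells were immunolabeled for phospho-histone H2A.x with Hoechst 33342 and imaged by HCS fluorescence; bidirectional fit versus DMSO.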

[13] = APR_HepG2_MitoMembPot_72hr: Apredica 72-hour HepG2 Assay for Mitochondrial Membrane Potential (AID 2282917); settings: imaging, actives raise or lower the signal
Summary of the method: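 Membrane potential read by MitoTracker Red CMXRos (250 nM, 30 min, pre-fixation) fluorescence imaging of HepG2 after 72 hr exposure. Ten concentrations, 0.39–200 uM, duplicate wells, 0.5% DMSO; fitted in both directions against DMSO baseline.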

[14] = APR_HepG2_MitoticArrest_72hr: Apredica 72-hour HepG2 Assay for Mitotic Arrest (AID 2282918); settings: high-content imaging, actives raise or lower the signal
Summary of the method: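 High-content imaging of fixed human HepG2 cells after 72 h compound exposure (0.39–200 uM, duplicates, 0.5% DMSO); mitotic arrest scored from phospho-histone H3 and nuclear Hoechst staining relative to DMSO.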

[15] = APR_HepG2_MicrotubuleCSK_72hr: Apredica 72-hour HepG2 Assay for Microtubule CSK Stabilty (AID 2282919); settings: HepG2 microtubule cytoskeleton, high-content imaging, actives raise or lower the signal
Summary of the method: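 Read-out is tubulin fluorescence intensity from high-content imaging of HepG2 cells, with nuclei identified by Hoechst 33342. Treatment lasts 72 h at 0.39–200 uM, and curves are fitted bidirectionally against the DMSO negative control.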

[16] = APR_HepG2_P-H2AX_24hr: Apredica 24-hour HepG2 Assay for H2AX Phosphorylation (AID 2282920); settings: high-content imaging, actives raise or lower the signal
Summary of the method: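 High-content imaging of phospho-histone H2A.x immunofluorescence, nuclei counterstained with Hoechst 33342, in fixed HepG2 cells. Compounds ran 0.39–200 uM in duplicate for 24 h, final DMSO 0.5%. Signal change fitted both directions against DMSO.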

[17] = APR_HepG2_StressKinase_72hr: Apredica 72-hour HepG2 Assay for Stress Kinase (AID 2282921); settings: HepG2 stress kinase (phospho-c-Jun) imaging, actives raise or lower the signal
Summary of the method: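 Cells were exposed for 72 h to ten concentrations (0.39–200 uM, duplicate) at 0.5% v/v DMSO final, then fixed with 3.7% formaldehyde, permeabilized and immunostained for phospho-c-Jun (Cy3 secondary) with Hoechst nuclear counterstain.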

[18] = APR_HepG2_StressKinase_24hr: Apredica 24-hour HepG2 Assay for Stress Kinase (AID 2282922); settings: HepG2 stress kinase (phospho-c-Jun) imaging, actives raise or lower the signal
Summary of the method: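 HepG2, 24 hr dosing, 0.39–200 uM in duplicate, 0.5% DMSO; formaldehyde fix (3.7%), 0.5% Triton X-100; anti-phospho-c-Jun + Cy3 secondary, Hoechst counterstain; ArrayScan imaging; bidirectional curve fit vs DMSO baseline.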

[19] = APR_HepG2_p53Act_72hr: Apredica 72-hour HepG2 Assay for p53 Activation (AID 2282923); settings: high-content imaging, actives raise or lower the signal;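 also: average cellular p53 protein immunofluorescence intensity in HepG2 cells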
Summary of the method: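 Cells were dosed for 72 hr with compounds at 0.39–200 uM in duplicate (final DMSO 0.5% v/v), then fixed in 3.7% formaldehyde, permeabilized with Triton X-100 and immunostained for p53 (Cy5) with Hoechst 33342 nuclear counterstain.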

[20] = APR_HepG2_MitoMass_72hr: Apredica 72-hour HepG2 Assay for Mitochondrial Mass (AID 2282924); settings: high-content imaging, actives raise or lower the signal;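 also: MitoTracker Red CMXRos stain intensity per cell imaged as mitochondrial mass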
Summary of the method: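 HepG2, 72 hr cmpd, 10 conc 0.39–200 uM in dup, DMSO 0.5% v/v. MitoTracker Red CMXRos 250 nM 30 min pre-fix; formaldehyde 3.7% fix 30 min RT. HCS imaging, gain/loss fit vs DMSO.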

CC(=O)C1C(=O)C=C(C)OC1=O (stereo unspecified)
outcome [1]: inactive

C=C(C)C(=O)OCCC(F)(F)C(F)(F)C(F)(F)C(F)(F)C(F)(F)C(F)(F)C(F)(F)C(F)(F)F
outcome [1]: inactive

CC(=O)c1ccc(C)cc1
outcome [1]: inactive

CCCCCCCCOS(=O)(=O)O
outcome [1]: inactive

CCCCCCCCCCOC(=O)c1ccccc1C(=O)OCCCCCCCC
outcome [1]: inactive

C[Si]1(C)N[Si](C)(C)N[Si](C)(C)N1
outcome [1]: inactive

CCCCOCC(C)OCC(C)O (stereo unspecified)
outcome [1]: inactive

CCC(C)(C)C1CCC(OC)CC1 (stereo unspecified)
outcome [1]: inactive

CCc1cccc(O)c1
outcome [1]: inactive

COC(=O)c1cccc(C(=O)OC)c1
outcome [1]: inactive

CC1=CC[C@@H]2C[C@H]1C2(C)C
outcome [1]: inactive

CC(C)(CO)CO
outcome [1]: inactive

C#C[C@]1(O)CC[C@H]2[C@@H]3CCc4cc(O)ccc4[C@H]3CC[C@@]21C
AC50 [2]: 36.8 µM (active) | outcome [3]: inactive | AC50 [4]: 24.3 µM (active) | outcome [5]: inactive | AC50 [6]: 10.9 µM (active) | outcome [7]: inactive | outcome [8]: inactive | AC50 [9]: 87.5 µM (active) | AC50 [10]: 27.9 µM (active) | AC50 [11]: 34.6 µM (active) | AC50 [12]: 70.6 µM (active) | outcome [13]: inactive | AC50 [14]: 58.1 µM (active) | outcome [15]: inactive | AC50 [16]: 83.4 µM (active) | outcome [17]: inactive | outcome [18]: inactive | AC50 [19]: 28.5 µM (active) | outcome [20]: inactive
